Screening results from PubChem.
Shown are actives, neighbours in structure and some others; about 6.4% of the full set was active somewhere.
VP16 counter = inhibits Gal4-VP16 luciferase reporter, ROR gamma counter-screen; Drosophila S2 Gal4-VP16 UAS-luciferase, luminescence, 20 h; Potency, µM (highest dose often 53.6 µM), inactives show at the top dose activity, negative = inhibition, most hits filed as inhibitors; 310,000 compounds, 3.5% hits; AID 2546;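 further: Gal4-VP16 expression switched on by copper sulfate through the metallothionein promoter; nearly all actives have a fitted effect of over 50% in size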
KinaseGlo FLuc = Kinase-Glo luciferase inhibition (counter-screen) | 200,000 compounds, 0.28% hits | Kinase-Glo luciferase, ATP luminescence, 8 min | Q27757 | Potency, µM (series often up to 38.3 µM), without a hit: at the highest dose activity change, negative = inhibition, usual class: inhibitors; further: nearly all actives have a fitted effect of over 60% in size
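Recombinant Kinase-Glo luciferase, 10 uM ATP (linear range), luciferin; imidazole pH 7.2 / KCl / MgCl2 / Tween / BSA buffer; 8 min RT; luminescence.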
RORgamma inh = inhibitors of mouse ROR gamma transcriptional activity | P51450 | Drosophila S2 Gal4-RORgamma UAS-luciferase reporter, 20 h | Potency, µM (series often up to 53.6 µM), for the others: at the top dose activity change, negative = inhibition, actives largely listed as inhibitors | 310,000 compounds, 5.4% hits | AID 2551; further: nearly all actives have a fitted effect of over 60% in size
Target sequence (P51450 whole entry, looked up, the tested form may be a part): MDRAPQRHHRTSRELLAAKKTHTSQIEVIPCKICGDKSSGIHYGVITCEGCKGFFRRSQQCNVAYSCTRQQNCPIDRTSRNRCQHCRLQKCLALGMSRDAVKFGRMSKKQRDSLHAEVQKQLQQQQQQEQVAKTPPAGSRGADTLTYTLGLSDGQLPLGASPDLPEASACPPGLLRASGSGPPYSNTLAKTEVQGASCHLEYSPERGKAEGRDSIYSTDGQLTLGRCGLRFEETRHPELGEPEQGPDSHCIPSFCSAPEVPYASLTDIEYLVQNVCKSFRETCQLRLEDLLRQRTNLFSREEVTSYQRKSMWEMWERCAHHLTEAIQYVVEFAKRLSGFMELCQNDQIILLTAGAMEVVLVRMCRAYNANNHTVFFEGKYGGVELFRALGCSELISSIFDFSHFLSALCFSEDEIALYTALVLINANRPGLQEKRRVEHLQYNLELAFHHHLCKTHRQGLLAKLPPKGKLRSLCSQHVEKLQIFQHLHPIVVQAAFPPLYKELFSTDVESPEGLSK
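Luciferase reporter read in Schneider cells carrying Gal4-RORγ (mouse) and UAS-Photinus luciferase; cells given compound 1 h before 700 uM copper sulfate induction, then incubated 20 h at ambient temperature.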
* marks the source's active call; other numbers are inactive results; ? = inconclusive; / = no result given; [ ] = another dose, or the depositor's remark. The call rests on the fitted dose curve; in most records, active means well fitted curve in the direction sought with a large enough effect; inconclusive means small, poorly fitted or top-dose-only effect, or another doubt; inactive means no such curve, though single readings can be large; an effect the other way counts as inactive or inconclusive. On the % scale 0 is the no-effect control and ±100 the full control effect; potency means the concentration at half of the fitted maximal effect.

SMILES	VP16 counter	KinaseGlo FLuc	RORgamma inh
COc1ccccc1CCNC(=O)/C(=C/c1cccnc1)NC(=O)c1ccccc1	-4.3%	-3.8%	-0.9%
CCOc1ccc(-c2nnn(CC(=O)N3CCCC(C)C3)n2)cc1 (stereo unspecified)	-10.9%	3.9%	11.6%
Cn1c(CSc2nc3ccccc3n2C)nc2ccccc21	-22.6%	-5.9%	10µM*
S=c1[nH]nc(Cc2noc3ccccc23)n1-c1ccc(Cl)cc1	-8.2%	4.9%	?
COc1ccc(CCN(C)CCC(=O)Nc2ccc(C)cc2)cc1OC	-1.0%	-1.6%	15.5%
CC(C)(C)C(=O)NC1(C(F)(F)F)NC(=O)N(c2ccc(F)cc2)C1=O (stereo unspecified)	1.0%	2.5%	-4.1%
O=C(c1cc(-c2ccc3c(c2)OCO3)on1)N1CCCCC1	11.2µM*	/	?
Cc1ccccc1-n1c(-c2ccco2)n[nH]c1=S	?	-4.8%	11.2µM*
CC(C)OC(=O)CC(=O)CSc1nc2c(cc1C#N)CCC2	?	-5.3%	?
CC(=O)Nc1nonc1NC(=O)CSc1nc2ccccc2o1	3.98µM*	-2.6%	0.794µM*
CC(=O)Nc1ccccc1C(=O)C(=O)NCCc1ccccc1	5.8%	/	14.2%
CCN(CC)S(=O)(=O)c1cccc(-c2n[nH]c(=S)n2CC(C)C)c1	2.8%	/	8.91µM*
COc1cccc(/C=N/NC(N)=S)c1OCc1cccc(Cl)c1	3.98µM*	-4.3%	2.82µM*
O=C(O)C1Cc2ccccc2CN1C(=O)CSc1nnc2ccccn12 (stereo unspecified)	5.2%	4.2%	7.2%
CCOC(=O)c1c(-c2ccc(C)cc2)csc1NC(=S)NC(=O)c1ccccc1	2.82µM*	5.1%	3.16µM*
Cc1nc(CS(=O)(=O)c2ccc(Cl)cc2)cc(N2CCOCC2)n1	1.4%	3.3%	-6.4%
Cc1cccc(C(=O)N2CCN(S(=O)(=O)N3CCCCCC3)CC2)c1	4.7%	/	-25.2%
NC(=S)N/N=C/c1cc([N+](=O)[O-])ccc1OCCOc1ccccc1	-12.2%	-3.3%	-32.0%
COc1ccccc1NS(=O)(=O)c1ccc(-c2cnc(C3CC3)o2)cc1	-1.0%	/	-5.8%
CN(C)S(=O)(=O)c1cccc(N=C2NN=C(c3ccccc3)CS2)c1	15.8µM*	6.3%	?
COC(=O)c1c(-c2cc(OC)c(OC)c(OC)c2)c2ccc(OCc3ccccn3)cc2c(=O)n1-c1ccc(N)cc1	/	-1.2%	/
Cc1ccc(Nc2nc(CSc3n[nH]c(N)n3)cs2)cc1	-13.0%	/	12.6µM*
CCc1cccc2c(C(=S)N3CCCC3)c[nH]c12	-10.2%	-0.2%	22.9%
O=C(c1ccc(F)cc1)C(CN1CCOCC1)c1ccccc1 (stereo unspecified)	11.2µM*	-1.6%	5.62µM*
Cc1ccc(Cn2cc(S(=O)(=O)c3ccc(Cl)cc3)c(=O)c3cc(F)ccc32)cc1	-9.1%	3.0%	13.0%
SMILES	VP16 counter	KinaseGlo FLuc	RORgamma inh
O=C(c1ccc(Cc2nc3ccccc3[nH]2)cc1)N1CCCCC1	/	-2.9%	/
COC(=O)CN(c1nc(C)c(Br)c(OC)n1)S(=O)(=O)c1ccccc1	-0.3%	/	8.9%
CCCc1nn2c(=O)cc(CSCC(=O)Nc3ccc(OC)cc3)nc2s1	-4.9%	/	-0.4%
CCCCCn1nc(C)c(/C=N\NC(=O)c2cc(C)oc2C)c1C	5.8%	-0.5%	?
CCN(CC)c1ccc(/C=N/NC(=S)NC)c(O)c1	1.78µM*	/	0.794µM*
COc1cc(/C=N/n2cc(-c3ccccc3)[nH]c2=S)cc(OC)c1O	-13.0%	/	?
Cc1cc(NC(=O)c2c(-c3ccccc3Cl)noc2C)no1	-3.1%	-2.9%	-1.7%
CC1(COc2ccc(CC3SC(=O)NC3=O)cc2)CCCCC1 (stereo unspecified)	?	-0.3%	?
COc1ccc(-c2cc(C(F)(F)F)nc(-n3ccnc3C)n2)cc1	?	2.8%	11.2µM*
CC1CCCCC1NC(=O)CCNS(=O)(=O)c1cc(Br)cnc1N (stereo unspecified)	-3.9%	/	7.0%
COc1ccc(NC(=O)Cc2c(SC)c3ccccc3n2Cc2ccccc2)cc1	?	-2.2%	?
Cc1ccc(NC(=S)Nn2cnnc2)cc1	-20.8%[10 µM]	-2.0%	-39.0%
CCC[C@@H](CNC)NC[C@H](Cc1ccccc1)NCCCCc1ccccc1	0.6%	/	-34.3%
S=C(NCc1ccncc1)Nc1ccccc1	1.8%	1.0%	18.1%
C#CCN(C(=O)CC1C(=O)NCCN1C/C=C/c1ccccc1)C1CCCCC1 (stereo unspecified)	-5.3%	1.0%	30.8%
COc1cc([N+](=O)[O-])cc(/C=N/NC(=O)c2cccnc2)c1O	-15.8%	/	-21.4%
CN1CCN(C(=S)NCCc2ccccc2)CC1	-3.2%[0.365 µM]	5.1%	-17.1%
CCc1cccc(NC(=O)CS(=O)Cc2nc(-c3ccc(C)cc3)oc2C)c1 (stereo unspecified)	-3.5%	-3.4%	11.2µM*
CN1C(=O)[C@H]2[C@@H](/C=C/c3ccccc3)N3C(=O)CN(Cc4ccc(-c5ccccc5)cc4)C(=O)[C@@]3(Cc3ccccc3)[C@H]2C1=O	?	/	24.5%
CCCC1=NN(C(=O)Cc2ccc(OC)cc2)C(O)(C(F)(F)F)C1 (stereo unspecified)	?	0.4%	12.6µM*
O=C(NC(=S)Nc1ccc(C(F)(F)F)cc1)c1csnn1	?	-1.3%	7.94µM*
CN1CCCC1CCNc1ccc2oc3ccccc3c(=O)c2c1 (stereo unspecified)	?	/	8.91µM*
Cc1ccc(C(=O)N2CCCC2)cc1S(=O)(=O)Nc1cccc(C)c1C	-14.5%	1.9%	16.1%
Cc1ccc2c(c1)N(C(C)C(=O)NCc1cccs1)C(=O)CO2 (stereo unspecified)	8.0%[10 µM]	-0.6%	19.9%
CC(=O)Nc1ccn(C2OC(C(COC(C)=O)NC(=O)C(Cc3ccccc3)NC(=O)OC(C)(C)C)C(OC(C)=O)C2OC(C)=O)c(=O)n1 (stereo unspecified)	0.9%	/	2.8%
SMILES	VP16 counter	KinaseGlo FLuc	RORgamma inh
COC(=O)[C@H](Cc1ccccc1)NC(=O)O[C@@H]1Cc2cc(OC)ccc2O[C@H]1c1cccc(OC)c1	4.9%	-3.6%	31.4%
O=C(O)c1ccc2c(=O)n(-c3ccccc3F)c(=S)[nH]c2c1	3.6%	0.5%	-19.3%
COc1cccc(OC)c1OCCCCCc1c(C)n[nH]c1C	-5.3%	/	?
COc1cccc(Nc2nc(CN3CCOCC3)nc3sc4c(c23)CCCC4)c1	?	-1.3%	10µM*
FC(F)Oc1ccc(NC(=S)NC2CCCCCCC2)cc1	10µM*	/	3.55µM*
CCCCC(CC)C(=O)N1CCN(C(=O)c2ccco2)CC1 (stereo unspecified)	0.5%	0.6%	11.0%
Cc1ccc(C(=O)N/C(=C\c2ccco2)C(=O)NCCN2CCOCC2)cc1	-13.3%	/	-0.9%
N#C/C(=C/c1ccco1)c1nc2ccccc2s1	5.62µM*	?	5.01µM*
O=[N+]([O-])c1cccc(-c2cn(-c3ccccc3)c(=S)[nH]2)c1	11.2µM*	-1.5%	2µM*
O=C(Nc1cccc(F)c1)c1ccc2c(c1)OCCO2	-4.2%	/	-24.4%
CCOc1cccc(/C=C/c2ccc3cccc(O)c3n2)c1OC	12.6µM*	/	2.82µM*
CCN(CC(=O)N1CCCC1)S(=O)(=O)c1ccc2ccccc2c1	-1.0%	/	1.2%
Cc1nnc(NC(=O)CSc2nnc(CC(=O)Nc3ccccc3C)n2C)s1	0.5%	/	6.1%
Cc1nn(C)c(C(=O)NNC(=S)NC2CCCCC2)c1Br	?	0.1%	?
C=CC[C@@H]1C=C[C@H](O/N=C2\c3cc(OC)ccc3O[C@H](c3cccc(OC)c3)[C@H]2O)[C@H](CO)O1	-8.0%[10 µM]	/	4.4%[10 µM]
Cc1cc(C)c(C)c(S(=O)(=O)NCc2ccc(C(=O)N3CCOCC3)cc2)c1C	-11.1%	/	?
